A selection: hits, their analogues and other compounds. The true share with any hit is near 21%.
Pf growth 96h: P. falciparum growth inhibition at 96 hour, primary screen for plastid delayed-death inhibitors; P. falciparum luciferase reporter growth, 96 h; hit rate 6.9% among 320,000; Potency, µM (doses to about 28.7 µM), without a hit: at the highest dose activity change, negative = inhibition, hits mostly inhibitors; AID 504834; note: potency is the fitted concentration of half-maximal effect; % is set by controls: 0 for no effect and ±100 for the full control effect
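Compounds incubated with erythrocytes infected by luciferase-expressing P. falciparum (2% hematocrit, 0.05% parasitemia final) for 96 hours, 37 C in 5% CO2. Growth inhibition scored as decreased luciferase luminescence.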
HCV inhibitor: inhibitors of hepatitis C virus infection; Huh7.5.1 HCVcc-Cre infection, luciferase reporter, 44 h; Potency, µM (top dose mostly 41.8 µM), for the others: at the top dose activity change, negative = inhibition, actives largely listed as inhibitors; hit rate 3.4% among 340,000; AID 651820; note: potency is the fitted concentration of half-maximal effect; % is set by controls: 0 for no effect and ±100 for the full control effect
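1,000 cells/well; 4 h culture; + compound; + HCVcc-Cre (~0.5 moi); 44 h; luciferase substrate, RT 15 min; read 15 sec.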
Pf growth 48h: P. falciparum growth inhibition at 48 hours (one generation); P. falciparum luciferase growth in erythrocytes, 48 h; Potency, µM (titrated, usually from 28.7 µM), without a hit: top-dose activity change, negative = inhibition, most hits filed as inhibitors; hit rate 5.9% among 310,000; AID 504832; note: potency is the fitted concentration of half-maximal effect; % is set by controls: 0 for no effect and ±100 for the full control effect
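Growth was read as firefly luciferase luminescence after a 48 h, 37 C, 5% CO2 exposure of compounds to reporter-bearing P. falciparum cultures (0.1% parasitemia, 2% hematocrit final) in Albumax-supplemented RPMI 1640.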
Shiga inhibitor: inhibitors of Shiga toxin in Vero cells. inhibition, % at 38.7 µM. Vero cells, Shiga toxin protein synthesis inhibition reporter. hit rate 9.2% among 290,000. AID 2315; in the data active = inhibition mostly above about 28%, no sharp cut-off; inactive = mostly below about 43%; note: 0% is about no effect
AMA1-RON2 inh: disrupts binding of P. falciparum AMA1 to RON2; AlphaScreen AMA1-biotinylated RON2 peptide binding; Potency, µM (doses to about 58.2 µM), for the others: top-dose activity change, negative = inhibition, hits mostly inhibitors; AID 720542; hit rate 0.2% among 360,000;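 note: potency is the fitted concentration of half-maximal effect; 0% = vehicle wells and -100% = peptide control; nearly all actives have a fitted effect of over 45% in size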
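AMA1 (3D7) with his tag at 25 nM final met compounds first, then biotinylated RON2 peptide at 25 nM; detection used donor plus acceptor beads, 10 µg/mL apiece, read by AlphaScreen after 30 min at room temperature.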
Cycloheximide cs: counter-screen for Shiga toxin inhibitors: cycloheximide protein synthesis inhibition | max response, % | cell reporter, cycloheximide protein synthesis inhibition counterscreen | AID 2314 | hit rate 12% among 300,000; in the data active = max response mostly above about 13%, no sharp cut-off; inactive = mostly below about 14%; note: read at 38.3 µM for the half of the compounds with a filed dose; 0% is about no effect
Starred values were filed as active, the others as inactive; ? = inconclusive; · = no result given; [ ] = remark or other dose. Unless noted, calls come from the whole dose curve; as a rule, active = well fitted curve in the direction sought with a large enough effect; inconclusive = small, poorly fitted or top-dose-only effect, or another doubt; inactive = no such curve, though single readings can be large; an effect the other way counts as inactive or inconclusive.

SMILES | Pf growth 96h | HCV inhibitor | Pf growth 48h | Shiga inhibitor | AMA1-RON2 inh | Cycloheximide cs
COc1ccccc1-c1noc(-c2cccs2)n1 | 174% | ? | 208% | 111* | 3% | 44*
COc1ccc(OCC(O)CN(CC(O)COc2ccc(OC)cc2)c2cccc(O)c2)cc1 (configuration not stated) | ? | ? | ? | 18 | -5% | 19*
Nc1nnc(Cc2ccc(Cl)cc2Cl)s1 | 29% | -1% | -17% | -12 | 17% | 1
Cc1cc(C)n2nc(-c3sccc3-n3cccc3)cc2n1 | 36% | -19% | 31% | -14 | -6% | -3
COc1ccc(/C=C/C(=O)NC(=S)NNC(=O)c2ccco2)cc1 | 10µM* | ? | 34% | 9 | -6% | 4
Cc1ccccc1NC(=O)c1ccc(NC(=O)C2CCCO2)cc1 (configuration not stated) | -13% | 9% | 27% | 41 | 11% | -3
COc1ccc(OCCN2C(=O)c3cccc(N)c3C2=O)cc1 | 127% | 9% | 95% | 74* | 12% | 32*
O=C1C(C=NCCN2CCOCC2)=C(O)c2ccccc21 | ? | 17% | 14% | 84* | -7%[2.32 µM] | 47*
O=C1Nc2ccccc2N(O)N1c1cc(-c2ccc(Cl)cc2)[nH]n1 | ? | -1% | 38% | 13 | 12% | 10
CCOc1ccc(-c2cc(C(=O)NCC3CCCO3)c3ccccc3n2)cc1 (configuration not stated) | 36% | -23% | 31% | 65* | -4% | 24*
COc1cccc(NC(=O)C(=O)N/N=C/c2cc(C)n(-c3ccc(Cl)c(Cl)c3)c2C)c1 | 9% | -2% | · | 12 | 45% | 16
CCC1=Nc2cc(C(=O)N3CCCCC3)ccc2Sc2ccc(C)cc21 | 3% | -26% | ? | 5 | -11% | 3
CCN(CC)c1ccc(C(=S)NC2CCCCC2)cc1 | 5% | ? | ? | 76* | ? | 24*
O=C(Cn1cnc2cc([N+](=O)[O-])ccc2c1=O)NCc1ccccc1 | 5% | 1% | -9%[5.75 µM] | -10 | 1% | -3
CCOC(=O)N1CCN(C(=O)c2cnn3c(C(F)F)cc(-c4ccc(C)cc4)nc23)CC1 | 31% | 1% | -4% | -12 | -4% | -2
O=C1c2cccc3c(N4CCCCC4)ccc(c23)C(=O)N1c1cccc(O)c1 | 10% | ? | ? | 90* | 21% | 61*
COc1cc(/C=N/Nc2nc3ccccc3[nH]2)ccc1O | ? | 7% | 0.83µM* | 33* | 14% | 37*
CC1(Cn2ccnn2)[C@H](C(=O)O)N2C(=O)C[C@H]2S1(=O)=O (some centres not stated) | -15% | · | -1% | -3 | · | -2
Cc1ccc(-c2noc(-c3cccs3)n2)cc1 | ? | -9% | 299% | 67* | 37% | 70*
CCOc1c2ccc(C(=O)NCc3ccc(C)cc3)cc2nn1CC | 10% | -20% | 10% | -15 | -1% | -1
CN1CCN(NC(=O)/C=C/c2cccc([N+](=O)[O-])c2)CC1 | 29% | 7% | 12% | 7 | 2% | 10
Cn1c(SCC(=O)Nc2nccs2)nnc1-c1ccc(S(=O)(=O)N2CCCC2)cc1 | 6.6µM* | 3% | · | -15 | 5% | -3
CC(C)S(=O)(=O)N1CCCC(c2cc(C(=O)NCc3ccccc3)no2)C1 (configuration not stated) | · | · | · | · | -6% | ·
CCCCNCc1cc(Cl)c(OCCC)c(OCC)c1 | 8.3µM* | · | · | -19 | 3% | -5
Cc1cnc(C(=O)NCCc2ccc(Cl)cc2)cn1 | 59% | -18% | 51% | 73* | -7% | 55*
SMILES | Pf growth 96h | HCV inhibitor | Pf growth 48h | Shiga inhibitor | AMA1-RON2 inh | Cycloheximide cs
Cc1ccc(C)c(OCCn2cc(/C=C(\C#N)C(=O)NCc3ccco3)c3ccccc32)c1 | 0% | -19% | 9.3µM* | -8 | 42% | -2
CCN(CC)S(=O)(=O)c1cccc(NC(=O)c2ccc(-n3nc(C)cc3C)cc2)c1 | ? | 2.5µM* | ? | -20 | 10% | -1
Cc1ccc(Cn2cc(CN3CC(N(C)C)CS3(=O)=O)nn2)cc1 (configuration not stated) | · | · | · | · | -4% | ·
O=C(Nc1ccc([N+](=O)[O-])cc1)N1CCCCC1 | 8.3µM* | 18% | 23% | 50 | 8% | 24
Nc1nnc(SCc2ccc(F)cc2)s1 | ? | 10% | 21% | 16 | 0% | 11
Cc1cnc(CN(C)C(=O)C2CCC(=O)N(CCc3ccc(Cl)cc3)C2)[nH]1 (configuration not stated) | · | · | · | · | -6% | ·
COc1ccccc1NC(=O)Nc1ccccc1SC | 42% | -12% | -2% | 35 | 3% | 1
COc1ccc(CN(C(=O)Cc2c[nH]c3ccccc23)C(C(=O)NC2CCCCC2)c2ccc(C)o2)cc1 (configuration not stated) | 5.2µM* | ? | 5.2µM* | -12 | -23% | 16
Cc1cc(C)c(S(=O)(=O)Nc2ccc3c(c2)CCC3)c(C)c1 | ? | 11µM* | -11% | 15 | -22% | 1
COc1ccc(-c2cn3cc(C)ccc3n2)cc1OC | 129% | ? | 64% | 55* | -13% | 33*
Cc1cccc[n+]1CC(=O)N1c2ccccc2Sc2ccccc21 | 0% | 24% | 3.7µM* | 1 | 13% | -1
CCN1CCN(CCCNC(=O)c2cc3c(=O)[nH]c4ccccc4c3s2)CC1 | 10µM* | ? | · | -4 | 6% | -5
O=S(=O)(Nc1cccc(S(=O)(=O)N2CCCCCC2)c1)c1ccc(F)cc1F | · | 1% | · | · | -12% | ·
CCOC(=O)C1=C(C)N=c2s/c(=C\c3ccncc3)c(=O)n2C1c1ccc2c(c1)OCO2 (configuration not stated) | -2% | ? | 4.1µM* | -13 | -13% | -3
C=CCOc1c(Br)cc(CNc2ccc(NC(=O)C(C)C)cc2)cc1OCC | 13µM* | ? | -8% | 16 | -7% | -1
COc1ccc(S(=O)(=O)N2CCOCC2)cc1NC(=O)CN1CCN(C)CC1 | 11% | -14% | -25% | · | 16% | ·
COc1ccc(N2CC(C(=O)N[C@@H](C)C(=O)NCc3ccccc3OC)CC2=O)cc1 (some centres not stated) | -18% | -3% | 13% | -12 | -8% | 6
Cc1[nH]c2ccccc2c1-c1csc(N)n1 | 175% | 1% | 1% | 7 | 6% | -3
COc1cc(CNc2ccc3c(c2)OCCO3)ccc1OCC(N)=O | -1% | -19% | 9% | -1 | -12% | 6
